High-throughput results deposited in PubChem by National Center for Advancing Translational Sciences (NCATS).
KB-V1 MDR tox: kills drug-selected multidrug resistant KB-V1 cells | Potency, µM (titrated, usually from 46.1 µM), usual class: cytotoxic | KB-V1 MDR cells viability, CellTiter-Glo, 72 h | actives 3.4% (n = 400,000) | AID 1347076; further: on the % scale 0 is the no-effect control and ±100 the full control effect; nearly all actives have a fitted effect of over 60% in size
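Drug-selected KB-V1 cells, grown in DMEM lacking phenol red with 10% FBS, receive compound titrations; after three days at 37 degrees C, surviving cell ATP is quantified by CellTiter-Glo luminescence and responses normalized and curve-fitted.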
PINK1 modulator: changes PINK1 expression; PINK1 immunofluorescence, high-content cytometry, 24 h; Potency, µM (highest dose often 76.6 µM), without a hit: at the top dose activation (PINK1 increase), most hits filed as activators; actives 0.2% (n = 410,000); active means well fitted activation curve with a large enough effect; inconclusive means small, poorly fitted or top-dose-only effect; cell line not stated here; further: % of control where 0% means no effect; nearly all actives have a fitted effect of over 65% in size
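PINK1 protein, normally rapidly degraded, was detected by immunofluorescence after 24 hour compound treatment of a stable cell line. Titration data (5 concentrations) came from laser-scanning cytometry, with CCCP-treated wells as controls.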
SW480 rereplic: inducers of DNA re-replication in SW480 colon cancer cells | SW480 DNA re-replication, Hoechst DNA content imaging, 48 h | Potency, µM (series often up to 46.1 µM), for inactives: top-dose re-replication activation, actives largely listed as activators | actives 1.8% (n = 340,000) | AID 624297; further: % of control where 0% means no effect; nearly all actives have a fitted effect of over 55% in size
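DNA re-replication was detected as more nuclei of elevated Hoechst intensity after 48 hr exposure to compound (23 nL pinned per well of 250 cells).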
MCF10A rereplic: induces DNA re-replication in MCF 10a normal breast cells. MCF 10A DNA re-replication, Hoechst nuclear intensity, 48 h. Potency, µM (highest dose often 46.1 µM), for the others: at the highest dose activity, positive = re-replication, most hits filed as activators. actives 2.9% (n = 350,000); further: % of control where 0% means no effect; nearly all actives have a fitted effect of over 50% in size
KB-3-1 cytotox: KB-3-1 parental cell cytotoxicity | KB-3-1 viability, CellTiter-Glo ATP luminescence, 72 h | actives 1.4% (n = 400,000) | AID 1347075 | Potency, µM (highest dose often 46.1 µM), most hits filed as cytotoxic; further: on the % scale 0 is the no-effect control and ±100 the full control effect; nearly all actives have a fitted effect of over 60% in size
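Multi-concentration cytotoxicity screen in KB-3-1 cells grown in DMEM lacking phenol red with 10% FBS. After 72 h at 37 °C with compound, ATP-dependent luminescence was recorded.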
Starred values were filed as active, the others as inactive; i = inactive; ? = inconclusive; · = no result given; [ ] = remark or other dose. Most compounds without a hit are left out; they make up all but 6.7% or so of the library. Unless noted, the call rests on the fitted dose curve; in most records, active means well fitted curve in the direction sought with a large enough effect; inconclusive means small, poorly fitted or top-dose-only effect, or another doubt; inactive means no such curve, though single readings can be large; an effect the other way counts as inactive or inconclusive. Potency means the concentration at half of the fitted maximal effect.

SMILES	KB-V1 MDR tox	PINK1 modulator	SW480 rereplic	MCF10A rereplic	KB-3-1 cytotox
CN(C)CCNC(=O)c1cccc2ccc(-c3ccc(-c4ccccc4)cc3)nc12	11.6µM*	-6.7%	?	?	?
CCCCn1nc(NC(=O)CCC)c2cc3cc(OC)ccc3nc21	?	?	?	?	i
O=C(Nc1ccccc1N1CCOCC1)c1ccccc1NS(=O)(=O)c1ccc(F)cc1	i	1.8%	2.2%	1.4%	i
O=C(NCCS(=O)(=O)N1CCN(c2ccccc2F)CC1)c1cccs1	?	10.4%	4.7%	-1.8%	i
C=C1C(=O)OC2C[C@@]3(C)CCCC(C)C3=CC12 (stereo partly drawn)	·	0.7%	·	·	·
O=C(NCc1c(-n2cccc2)sc2c1CCCC2)Nc1cccc(C(F)(F)F)c1	i	3.6%	·	·	i
Cc1ccc2nc(C)c(C(=O)NN=C3CCN(C)CC3)n2c1	i	5.6%	20.6µM*	?	i
Cc1ccc(OCC(O)CNC2CCCC2)c(C)c1 (stereo not drawn)	i	1.5%	-1.4%	8.2%	i
Cc1ccccc1Nc1sc(C(=O)c2ccccc2)c(N)c1C(=O)NCc1ccc(Cl)cc1	?	15.8µM*	·	·	?
Cc1ccc(Nc2nc(N3CCOCC3)c3ccccc3n2)cc1	i	1.5%	-2.5%[9.22 µM]	?	?
COc1cc(/C=C/C(=O)c2ccc3c(c2)OCO3)cc(OC)c1OC	20.6µM*	5.1%	284.1%	179.5%	?
CCN(CC)S(=O)(=O)c1ccc2c(c1)N(CC(=O)N1CCN(c3ccc(OC)cc3)CC1)C(=O)CO2	i	10.4%	·	·	i
O=C(c1cc2ccccc2oc1=O)N1CCN(c2ccc(F)cc2)CC1	i	0.0%	·	·	i
O=C(C=Cc1ccc2c(c1)OCO2)c1ccccc1	i	12.3%	?	18.4µM*	i
O=C(c1ccccc1)N1CCN(Cc2ccccc2)CC1	i	·	17.0%	13µM*	i
C=CCn1c(=O)c(C(=O)NCc2ccccc2Cl)c(O)c2ccccc21	i	15.3%	-50.2%	23.1µM*	?
CCCCn1nnnc1C(c1ccccc1)N1CCN(c2ccccn2)CC1 (stereo not drawn)	i	-0.8%	·	·	i
Cc1nc(NC2=NCN(CCCN3CCOCC3)CN2)nc2c(C)cccc12	i	-1.7%	?	?	8.2µM*
CCOC(=O)c1sc(NC(=O)c2ccco2)c(C#N)c1C	?	4.6%	-8.7%	?	i
CC(=O)c1cccc(NC(=S)NC(=O)c2ccccc2Br)c1	20.6µM*	1.6%	-2.7%	8.5%	i
O=C(NNc1cc(N2CCOCC2)nc(N2CCOCC2)n1)c1ccc(Cl)c(Cl)c1	11.6µM*	?	107.4%	-44.1%	i
Cc1ccc(C)c(N2N=C(C(=O)Nc3ccccc3N3CCOCC3)CCC2=O)c1	·	-0.9%	11.6%	?	·
COc1ccc([N+](=O)[O-])cc1NC(=O)C(C)NNC(=O)c1cccc([N+](=O)[O-])c1 (stereo not drawn)	18.4µM*	-0.1%	-4.3%	10.6%	i
Cc1cn2c(=O)cc(COc3ccccc3NC(=O)c3ccc(Cl)cc3)nc2s1	i	0.1%	·	·	i
CCOC(=O)C1CCN(C(=O)COC(=O)CSc2ccc(C(N)=O)cc2[N+](=O)[O-])CC1	i	2.3%	-14.3%	-2.4%	i
SMILES	KB-V1 MDR tox	PINK1 modulator	SW480 rereplic	MCF10A rereplic	KB-3-1 cytotox
CN1C=C/C(=C\c2cc[n+](C)c3ccccc23)c2ccccc21	i	5.01µM*	-23.5%	0.581µM*	i
COc1ccc(CNc2ccccc2C(=O)NCc2ccccc2)cc1COc1ccc(NC(C)=O)cc1	·	0.7%	·	·	·
CCN(Cc1ccccc1)S(=O)(=O)c1ccc(C(=O)N(CCCN(C)C)c2nc3cc4c(cc3s2)OCCO4)cc1	i	-2.5%	?	?	i
Cc1ccc(OCc2nnc(SCC(=O)N3c4ccccc4Sc4ccc(Cl)cc43)o2)cc1	8.2µM*	0.5%	-54.8%	-1.8%	i
CCc1ccc(OCC(=O)Nc2ccc(-c3cc4ccccc4oc3=O)c(OC)c2)cc1	?	11.4%	2.31µM*	-37.1%	?
O=C(O)CC1NC(=S)N(Cc2ccccc2)C1=O (stereo not drawn)	i	-0.4%	·	·	i
COc1cc(F)ccc1-c1csc(C(O)c2ccc(F)cc2)n1 (stereo not drawn)	i	9.3%	·	·	i
Cc1csc2nc(COc3ccc(NC(=O)c4ccccc4F)cc3)cc(=O)n12	·	1.0%	·	·	·
O=C(NC(Cc1c[nH]c2ccccc12)C(=O)Nc1ccc(OC(F)(F)F)cc1)c1cccs1 (stereo not drawn)	?	3.2%	?	?	11.6µM*
COC(=O)c1cc(=O)n(CCc2ccc(OC)c(OC)c2)c(=Nc2ccc(F)c(Cl)c2)s1	20.6µM*	-0.1%	6.2%	3.26µM*	?
Cc1cc(C)c(OCC(=O)Nc2ccccc2N2CCCCC2)c(C)c1	16.4µM*	?	?	16.6%	i
Cc1cccc(Oc2cc([N+](=O)[O-])cc3c2C(=O)Nc2ccccc2O3)c1	2.59µM*	17.1%	3.9%	?	?
O=C(OCn1ncc(Cl)c(Cl)c1=O)c1cccc(C(F)(F)F)c1	?	-4.4%	5.8µM*	5.8µM*	4.61µM*
C=CC[C@]12CC=CC(=O)[C@@]1(O)O[C@H](c1ccc(OC)c(OC)c1)[C@H]2C	?	-1.3%	?	6.51µM*	?
Nc1nc(N)c2sc3nc(C(F)(F)F)cc(C(F)(F)F)c3c2n1	18.4µM*	-3.9%	-2.6%	?	i
O=C(/C=C/c1ccc2c(c1)OCCCO2)c1ccc2ccccc2c1O	?	-0.5%	1.9%	18.4µM*	i
COc1ccc(Cc2nnc(SCC(=O)NC(C)c3ccccc3)o2)cc1 (stereo not drawn)	20.6µM*	-1.5%[38.3 µM]	-0.7%	8.3%	i
COc1ccc(N2CCN(C(=O)CSc3ccc(C)cc3)CC2)cc1	?	1.0%	-6.2%	-20.5%	i
COc1ccc(CNCCC(c2ccc(OC(C)C)cc2)c2ccccc2OC)cc1OC (stereo not drawn)	?	-4.4%	?	23.0%	?
COc1cc(/C=C/C(O)=C/C(=O)/C=C/c2ccc(O)cc2)ccc1O	i	27.3%	?	18.4µM*	?
COc1cc(OC)cc(C(=O)Nc2nc(CC(=O)NCc3ccccc3OC)cs2)c1	16.4µM*	1.4%	2.7%	?	i
Cc1ccccc1N(CC(=O)N/N=C/c1ccc(F)cc1)C(=O)c1ccccc1	i	-4.8%	3.6%	4.8%	i
Cc1nc(-c2ccccc2)nc2sc(C(=O)c3ccc(F)cc3)c(N)c12	i	8.7%	16.4µM*	10.3µM*	i
COc1cccc(C(=O)N/N=C/C(Br)=C/c2ccccc2)c1	3.66µM*	1.0%	?	8.2µM*	?
Cc1ccc(NS(=O)(=O)c2cccc(C(=O)N3CCCCC3)c2)cc1	11.6µM*	-1.0%	-1.2%	22.9%	i
